Drawing on PubChem BioAssay (EPA / NIEHS), this text covers outcome and AC50 for 23 molecules.

SMILES strings stand for the structures. Values joined by “and” are separate entries in the source; they are usually repeats but may differ in a detail not shown here. Identical values can stand only once. Inconclusive results are not listed. Where a structure was tested more than once in an assay, its records may differ in their call. Active and inactive are the calls of the source. How the source made its calls: active means hit-call score of the fitted dose curve at least 0.9, where 1 is the maximum; inconclusive means response in the unintended direction; inactive means score below 0.9.

Chain of rat Glutamate, AMPA Site (AMPA), Gria1 (gene 50592) (P19490 whole entry, looked up): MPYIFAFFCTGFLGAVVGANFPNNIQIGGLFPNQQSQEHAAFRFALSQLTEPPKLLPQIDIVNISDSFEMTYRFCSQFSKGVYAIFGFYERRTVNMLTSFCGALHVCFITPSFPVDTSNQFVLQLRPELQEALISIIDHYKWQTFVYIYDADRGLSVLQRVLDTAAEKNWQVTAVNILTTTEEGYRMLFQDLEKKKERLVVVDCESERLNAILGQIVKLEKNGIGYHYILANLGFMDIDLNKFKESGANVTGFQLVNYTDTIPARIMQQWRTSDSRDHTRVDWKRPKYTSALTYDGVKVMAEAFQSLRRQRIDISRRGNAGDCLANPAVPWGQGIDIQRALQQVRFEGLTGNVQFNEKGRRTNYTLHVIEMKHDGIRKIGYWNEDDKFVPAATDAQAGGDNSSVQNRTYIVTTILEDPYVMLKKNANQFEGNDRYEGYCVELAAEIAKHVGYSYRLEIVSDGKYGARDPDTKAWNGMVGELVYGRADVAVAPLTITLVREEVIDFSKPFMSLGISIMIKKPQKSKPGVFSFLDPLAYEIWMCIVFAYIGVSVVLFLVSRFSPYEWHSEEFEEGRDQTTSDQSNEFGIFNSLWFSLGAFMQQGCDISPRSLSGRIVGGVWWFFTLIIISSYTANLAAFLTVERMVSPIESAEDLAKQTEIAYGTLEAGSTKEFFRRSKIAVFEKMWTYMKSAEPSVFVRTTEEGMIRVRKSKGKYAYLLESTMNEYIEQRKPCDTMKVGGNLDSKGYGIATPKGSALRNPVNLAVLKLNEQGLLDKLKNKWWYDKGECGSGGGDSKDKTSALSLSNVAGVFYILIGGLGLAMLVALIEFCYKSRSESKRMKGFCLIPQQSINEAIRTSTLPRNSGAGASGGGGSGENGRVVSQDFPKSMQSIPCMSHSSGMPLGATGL
Chain of human Androgen Receptor (AR), AR (gene 367) (P10275 whole entry, looked up): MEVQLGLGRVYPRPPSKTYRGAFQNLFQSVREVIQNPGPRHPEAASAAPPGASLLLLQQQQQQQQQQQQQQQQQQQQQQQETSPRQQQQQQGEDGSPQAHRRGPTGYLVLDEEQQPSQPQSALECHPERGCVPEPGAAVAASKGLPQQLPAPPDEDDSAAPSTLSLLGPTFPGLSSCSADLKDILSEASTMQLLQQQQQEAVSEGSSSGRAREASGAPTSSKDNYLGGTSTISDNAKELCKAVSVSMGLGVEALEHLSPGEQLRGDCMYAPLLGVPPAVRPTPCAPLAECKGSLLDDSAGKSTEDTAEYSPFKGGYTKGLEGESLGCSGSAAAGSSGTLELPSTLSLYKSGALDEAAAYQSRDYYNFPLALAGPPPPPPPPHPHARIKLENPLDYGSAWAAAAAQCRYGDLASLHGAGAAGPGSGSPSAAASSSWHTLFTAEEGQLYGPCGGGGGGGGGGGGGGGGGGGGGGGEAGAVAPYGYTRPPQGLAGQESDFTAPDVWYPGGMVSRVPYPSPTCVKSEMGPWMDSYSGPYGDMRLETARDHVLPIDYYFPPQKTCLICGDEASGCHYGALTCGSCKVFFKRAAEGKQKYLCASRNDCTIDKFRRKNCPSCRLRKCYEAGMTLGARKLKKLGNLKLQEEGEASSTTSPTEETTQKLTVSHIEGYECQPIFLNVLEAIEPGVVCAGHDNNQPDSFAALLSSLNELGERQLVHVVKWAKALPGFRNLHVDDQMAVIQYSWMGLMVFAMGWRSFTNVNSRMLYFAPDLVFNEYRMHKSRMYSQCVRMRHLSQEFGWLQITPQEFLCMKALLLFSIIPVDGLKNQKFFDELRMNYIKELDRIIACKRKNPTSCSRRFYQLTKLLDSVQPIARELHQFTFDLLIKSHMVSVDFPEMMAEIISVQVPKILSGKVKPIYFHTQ

One assay deals with rat Glutamate, AMPA Site (AMPA), Gria1 (gene 50592) (UniProt P19490). Briefly: NVS_LGIC_rAMPA: NovaScreen (NVS) Ligand-Gated Ion Channel Assay for rat Glutamate, AMPA Site (AMPA) (AID 2283324). The gist of the method:
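Screening at 25 uM in duplicate preceded concentration series reaching 50 uM for qualifying compounds. Radioligand displacement on rat forebrain membranes, 1 h, filter-based scintillation readout; reduced binding relative to DMSO.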
Turning to `Cc1cc(CCN2CCN(c3nsc4ccccc34)CC2)cc2c1NC(=O)CC2(C)C`, the result was inactive. Same read-out and setting: as for `CC[C@H](C)[C@@H](C(=O)O)n1sc2ccccc2c1=O`, the entry is “inactive”; as for `CN1CCN(c2ccccc2/C=C2\SCCN(c3ccc(Cl)c(Cl)c3)C2=O)CC1`, “inactive”. Still for that read-out and setting: for `CCCCCCCC(=O)O` the value was “inactive”; for `COC(=O)CCCCC(=O)OC`, “inactive”. Turning to `NC(=O)N(O)[C@@H]1C=C[C@H](Oc2cccc(Oc3ccc(F)cc3)c2)C1`, the molecule was classed as inactive. Regarding `Cc1cc(C)c(O)c(C)c1`, the molecule was classed as inactive.

For a further assay, the target named is rat Thyrotropin Releasing Hormone Receptor (TRH), Trhr (gene 25570) (UniProt Q01717). Briefly: NVS_GPCR_rTRH: NovaScreen (NVS) G Protein-Coupled Receptor Assay for rat Thyrotropin Releasing Hormone Receptor (TRH) (AID 2283329).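 Further: hit means lower bound tracer signal versus DMSO baseline.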 The gist of the method: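 Test compounds are screened at 25 uM in duplicate against radioligand binding in rat forebrain membranes, with active pairs followed up over a concentration range. Detection uses filter-based radiodetection after a 4 h exposure.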
Chain of rat Thyrotropin Releasing Hormone Receptor (TRH), Trhr (gene 25570) (Q01717 whole entry, looked up): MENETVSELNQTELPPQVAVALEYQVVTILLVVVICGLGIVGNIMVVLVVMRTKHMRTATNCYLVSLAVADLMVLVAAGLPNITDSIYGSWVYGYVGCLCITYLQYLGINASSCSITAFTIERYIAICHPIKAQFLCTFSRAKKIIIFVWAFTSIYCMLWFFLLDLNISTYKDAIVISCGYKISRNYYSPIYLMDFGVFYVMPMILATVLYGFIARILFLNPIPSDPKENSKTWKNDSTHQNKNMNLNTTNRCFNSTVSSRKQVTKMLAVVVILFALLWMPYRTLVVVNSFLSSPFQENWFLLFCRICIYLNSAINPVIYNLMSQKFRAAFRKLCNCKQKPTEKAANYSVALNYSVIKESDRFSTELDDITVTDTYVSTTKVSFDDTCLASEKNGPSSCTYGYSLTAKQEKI
On to `C#C[C@]1(O)CC[C@H]2[C@@H]3CCC4=CC(=O)CC[C@@H]4[C@H]3CC[C@@]21C`, for which the molecule was called inactive. Regarding `CC(=O)CC(C)(C)O`, the molecule was called inactive.

In the case of `Cc1ccc(S(=O)(=O)O)c(C)c1`, the outcome was inactive. Consider `ClC1=C(Cl)C(Cl)(Cl)C(Cl)=C1Cl`, for which the outcome was inactive.

For a further assay, the target named is human Peripheral-type Benzodiazepine Receptor (PBR), TSPO (gene 706) (UniProt P30536). Briefly: NVS_MP_hPBR: NovaScreen (NVS) Membrane Protein Assay for human Peripheral-type Benzodiazepine Receptor (PBR) (AID 2283331).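 Further: hits reduce radioligand binding relative to DMSO baseline.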 The gist of the method: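 Using human colon-derived membranes, this one-endpoint binding test reads radioligand loss by scintillation after 1 h. Screening started at 25 uM in duplicate, with positive and negative controls on every plate, and actives moved to dose series.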
Chain of human Peripheral-type Benzodiazepine Receptor (PBR), TSPO (gene 706) (P30536 whole entry, looked up): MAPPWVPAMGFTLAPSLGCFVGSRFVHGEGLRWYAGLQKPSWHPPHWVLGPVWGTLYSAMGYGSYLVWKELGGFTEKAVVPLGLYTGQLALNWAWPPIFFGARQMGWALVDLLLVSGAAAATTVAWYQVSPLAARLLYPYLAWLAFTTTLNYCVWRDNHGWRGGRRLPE
Turning to `O=C(O)Cc1cc(I)c(Oc2cc(I)c(O)c(I)c2)c(I)c1`, the molecule was called inactive. One may read the AC50 as the midpoint of the concentration-response curve, whichever way the signal moves. Consider `CC[C@H](c1ccc(O)cc1)[C@@H](CC)c1ccc(O)cc1`, for which the AC50 was 795 nM (active) [middle of 4 runs]. The same measure, in the same setting: as for `Cc1oc(-c2ccccc2)nc1CCOc1ccc(C[C@H](Nc2ccccc2C(=O)c2ccccc2)C(=O)O)cc1`, the figure is 6.36 µM (active). Take `CCCOC(=O)c1ccc(O)cc1`: the molecule was classed as inactive. In the case of `NC(=O)N(O)[C@@H]1C=C[C@H](Oc2cccc(Oc3ccc(F)cc3)c2)C1`, the AC50 was 28.5 µM (active). On to `CCN(CC)CCNc1ccc(CNC=O)c2sc3ccc(OC)cc3c(=O)c12`, for which the concentration at half-maximal activity (AC50) was 8.04 µM (active). Consider `CCC(=C(c1ccc(O)cc1)c1ccc(OCCN(C)C)cc1)c1ccccc1`, for which the molecule was classed as inactive. Turning to `CCc1ccc(CCOc2ccc(CC3SC(=O)NC3=O)cc2)nc1` (stereo not drawn), the AC50 is 12.1 µM (active). Take `CC1=C(/C=C/C(C)=C/C=C/C(C)=C/C(=O)O)C(C)(C)CCC1`: the AC50 was 18.1 µM (active). Turning to `NC(=O)N1C(=O)C(C(=O)c2cc(Cl)cs2)c2cc(F)c(Cl)cc21` (stereo not drawn), the AC50 is 0.951 µM (active).

For the molecule `c1ccc2cc3c(ccc4ccccc43)cc2c1`, the AC50 is 3.45 µM (active) and 5.17 µM (active) and 12.5 µM (active).

The target of a further assay is human Androgen Receptor (AR), AR (gene 367) (UniProt P10275). The assay can be described thus: NVS_NR_hAR: NovaScreen (NVS) Nuclear Receptor Binding Assay for human Androgen Receptor (AR) (AID 2283332). The gist of the method:
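Actives from a duplicate 25 uM single-point screen went on to concentration series. Read-out after 20 h was scintillation counting of displaced radioligand in LnCAP extract, with DMSO as baseline.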
In the case of `CC[C@H](c1ccc(O)cc1)[C@@H](CC)c1ccc(O)cc1`, the AC50 was 0.416 µM (active) and the call was inactive.

As for `Cc1oc(-c2ccccc2)nc1CCOc1ccc(C[C@H](Nc2ccccc2C(=O)c2ccccc2)C(=O)O)cc1`, the AC50 was 1.92 µM (active). Turning to `Oc1cc2ccccc2c2ccccc12`, the AC50 was 19.2 µM (active). `CCCCCCCCCCCCc1ccccc1S(=O)(=O)O`: the AC50 is 8.85 µM (active).

`CCC(=C(c1ccc(O)cc1)c1ccc(OCCN(C)C)cc1)c1ccccc1`: the AC50 was 8.62 nM (active) and 653 nM (active).
